Test results: PubChem BioAssay AID588413 (Sanford-Burnham Center for Chemical Genomics, 2011)
The campaign covered roughly 340,000 compounds. About 2,500 (0.74%) were called active. This is one part of a sample in which actives are shown more often than they occur.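 Rule for the calls: active = inhibition above about 55% (limit read from the data); inactive = the rest.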

assay: blockers of Gli reporter signaling – luciferase luminescence, Sufu-KO-LIGHT cells, uHTS, primary screen (AID 588413); details: Sufu-KO-LIGHT fibroblasts, at 5 µM, active compounds read high;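 note: 0% = DMSO-treated cells and 100% = wells with medium but no cells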

SMILES	inhibition
Cc1nc2nc[nH]n2c(=O)c1C/C=C/c1ccccc1	26.2% (inactive)
CCCN(CCC)C(=O)C1c2ccccc2Oc2ccccc21	-1.09% (inactive)
COc1cc(C(F)(F)F)nc2c(Br)c(C(C)(C)C)nn12	4.44% (inactive)
CCN1/C(=C/c2ccc3ccc(C)cc3[n+]2CC)Sc2ccccc21	79.4% (active)
CC1(C)CC(=O)c2c(n(S(=O)(=O)c3ccccc3)c3ccc(NS(=O)(=O)c4ccccc4)cc23)C1	84.1% (active)
CSc1ncccc1C(=O)Nc1ccc(C)cn1	-28.8% (inactive)
Cc1ccc(NC(=O)c2sccc2C)cc1[N+](=O)[O-]	-30.3% (inactive)
COC(=O)c1cccc(NC(=O)c2cccc(N3C(=O)CCC3=O)c2)c1	8.09% (inactive)
Cc1ccc(S(=O)(=O)N(C)C)cc1NC(=O)C1Cc2ccccc2CN1C(=O)c1ccco1 (configuration not stated)	-7.42% (inactive)
N#Cc1ccsc1NC(=O)CN1CCN(S(=O)(=O)c2cc(Cl)ccc2Cl)CC1	1.78% (inactive)
Cc1cc(C)nc(N/N=C/c2c(CO)cnc(C)c2O)n1	0.23% (inactive)
COc1ccc(NC(=O)/C(N=Nc2cccc(S(=O)(=O)Nc3ccc(SC(F)F)cc3)c2)=C(\C)O)cc1	-4.13% (inactive)
COc1ccccc1N1CCN(C(=O)c2cc(=O)c3cc(C)cc(C)c3o2)CC1	56.9% (active)
O=C(O)CCCn1cc(NC(=O)COc2cccc(Cl)c2)cn1	62.4% (active)
NC(=O)C1=C[C@@H](c2ccc3c(c2)OCO3)C[C@@H](OCCCCO)O1	-4.81% (inactive)
Clc1ccc(C[n+]2cc(-c3ccccc3)n3c2CCC3)cc1	49.7% (inactive)
COc1ccc2cc(C3=CC(=O)C[C@H](c4ccc5c(c4)OCO5)C3)ccc2c1	-5.21% (inactive)
Cc1ccc(-c2nc3c(cnn3-c3ccccc3)c(=O)o2)cc1	56.1% (active)
Cc1ccc2c(c1)N(CC(=O)NCCc1ccc(Cl)cc1)C(=O)c1cccnc1O2	-9.76% (inactive)
CCN(CC(=O)Nc1ccccc1C(F)(F)F)C(=O)C1CCN(C(=O)Nc2ccccc2)CC1	7.33% (inactive)
Cn1c(=O)[nH]c2c(c(C(=O)O)nn2C)c1=O	-2.41% (inactive)
Cc1ccc(C(CC(=O)O)NC(=O)c2ccc(S(=O)(=O)N3CCCC3)cc2)cc1 (configuration not stated)	-3.63% (inactive)
COc1ccc(C(=O)COC(=O)Cn2cnc3c2c(=O)n(C)c(=O)n3C)c(OC)c1	3.81% (inactive)

SMILES	inhibition
COc1ccc(-c2cn3ccc(C)cc3n2)cc1	-72% (inactive)
CCCCOC(=O)CNc1nnc(SCC(=O)OCC)[nH]c1=O	-6.62% (inactive)
COc1ccc(CC(=O)NCC(=O)N/N=C/c2cc(Br)ccc2OC)cc1	-1.49% (inactive)
O=C(Nc1nc2ccc([N+](=O)[O-])cc2s1)c1ccc(S(=O)(=O)N2CCCc3ccccc32)cc1	77.6% (active)
Cc1ccc(C(=O)NCC(=O)O)s1	-7.96% (inactive)
C=CCSc1nc2c(c(=O)[nH]1)C(C(C)C)C(C#N)=C(N)O2 (configuration not stated)	-7.54% (inactive)
OCC1(Cc2ccccc2)CCN(Cc2cc3ccccc3o2)CC1	22.4% (inactive)
COc1ccccc1C(CNC(=O)c1cccc(NS(=O)(=O)c2ccc(Br)cc2)c1)N(C)C (configuration not stated)	4.43% (inactive)
CN(C)c1ccc(CSc2ccccc2)cc1	-50.9% (inactive)
Cc1ccc(-c2nc(CSCC(=O)NC3CCN(Cc4ccccc4)CC3)c(C)o2)cc1	67.4% (active)
COc1ccc(OC)c(/C=N/NC(=O)CSc2nnc(C)n2-c2ccccc2)c1	-2.67% (inactive)
O=C1/C(=C\Nc2ccccc2)CCN1c1ncccn1	-39% (inactive)
CC(=O)c1c(C)[nH]c(C(=O)OCC(=O)Nc2sc3c(c2C#N)CCCC3)c1C	69.3% (active)
COc1ccc(C(=O)OCC(=O)c2cc(C)n(CC3CCCO3)c2C)cc1[N+](=O)[O-] (configuration not stated)	-7.49% (inactive)
O=C(NC(Nc1nc2ccc([N+](=O)[O-])cc2s1)(C(F)(F)F)C(F)(F)F)c1ccccc1	87.4% (active)
COc1cccc2cc(C(=O)N3CCN(C(=O)c4ccccc4)CC3)c(=O)oc12	0.62% (inactive)
CC(=O)c1cccc(NC(=O)c2cc(C)nn2-c2ccccc2)c1	5.19% (inactive)
O=c1c2cc([N+](=O)[O-])ccc2nc2n1CCC2	-23.1% (inactive)
O=C(C(c1ccccc1)c1ccccc1)N1CCN(CC(O)COc2ccccc2)CC1 (configuration not stated)	3.62% (inactive)
Cn1nccc1C(=O)NC1CCCc2c1cnn2-c1ccc(F)cc1F (configuration not stated)	73% (active)
CCCN(CCC)C(=S)Nc1cc(C(=O)OC)ccc1C(=O)OC	1.47% (inactive)
O=S(=O)(Cc1ccc(Cl)cc1Cl)c1ccc(Cl)cc1	-10.2% (inactive)
CC(=O)Nc1ccc(S(=O)(=O)N2CCN(C(=O)c3ccccc3F)CC2)cc1	4.91% (inactive)

SMILES	inhibition
CN1CCN(c2cc(=O)n(-c3ccc(Cl)cc3)c(=O)[nH]2)CC1	7.35% (inactive)
N#C/C=C/N1CCN(Cc2ccc3c(c2)OCO3)CC1	1.76% (inactive)
O=C(CCN1C(=O)c2ccccc2C1=O)C1=NN[C@@H]2C(=O)N(c3ccc(F)cc3)C(=O)[C@H]12	27.5% (inactive)
CCC(=O)N1CCc2cc(Br)c(S(=O)(=O)NCCN3CCCCC3CC)cc21 (configuration not stated)	-20.7% (inactive)
Cc1nn(C(C)C(=O)NCCC2=CCCCC2)c(=O)c2nn(-c3ccccc3)c(C)c12 (configuration not stated)	3.02% (inactive)
COc1ccccc1-c1nnc2n1N=C(c1ccc(OC(F)F)c(OCC3CC3)c1)CS2	23.1% (inactive)
CC(=O)Nc1ccc(S(=O)(=O)N(C)c2nc3ccccc3nc2Cl)cc1	1.9% (inactive)
COC(=O)CC(CC(=O)OC)n1cccc1	6.12% (inactive)
Cc1cc(C)c2nc(N3CCC(C(=O)NCCN4CCOCC4)CC3)sc2c1	42.9% (inactive)
CCn1c(NCCc2ccc(OC)c(OC)c2)nc2c1c(=O)n(C)c(=O)n2C	11.3% (inactive)
CCOc1ccccc1N1CN(Cc2ccccc2)CNC1=S	-9.38% (inactive)
CCOC(=O)CNC(=O)N1c2ccccc2Sc2ccccc21	2.43% (inactive)
Cc1cc(C(=O)CSc2nc(N)cc(=O)[nH]2)c(C)n1CCc1ccc(Cl)cc1	0.27% (inactive)
CC(C)c1ccc(S(=O)(=O)N2CCN(C(=O)c3ccc(N4CCCC4)c([N+](=O)[O-])c3)CC2)cc1	-1.24% (inactive)
CCOc1ccc(S(=O)(=O)NCc2ccc3c(c2)OCO3)cc1C	-7.28% (inactive)
CC(C)C(C)NC(=O)COc1nc2ccccc2nc1N(C)C1CCCCC1 (configuration not stated)	-2.52% (inactive)
CC(=O)Nc1cccc(OCC(=O)/C=C2\N(C)c3ccccc3C2(C)C)c1	56.5% (active)
COc1ccccc1N1CCN(Cc2ccc(OC)c3ccccc23)CC1	10.6% (inactive)
COc1cccc(NC(=O)COC(=O)CCOc2ccccc2OC)c1	-1.81% (inactive)
CCOc1cccc(/C=N/NC(=S)NCCN2CCOCC2)c1O	81.1% (active)
COC(=O)c1ccc(NCc2cc(O)ccc2O)cc1	3.08% (inactive)
CC(=O)Nc1ccc(Nc2c3ccccc3nc3ccccc23)cc1	75% (active)
Cc1c(NC(=O)CSc2cccc3cccnc23)c(=O)n(-c2ccccc2)n1C	8.55% (inactive)

SMILES	inhibition
CCOc1ccc(/C=C(/C#N)c2nnc(N3CCOCC3)n2-c2ccccc2)cc1OC	4.23% (inactive)
COc1cc(-c2nc(S(=O)(=O)c3ccc(Cl)cc3)c(N(C)C)o2)cc(OC)c1OC	7.51% (inactive)
c1ccc2c(c1)CSc1sccc1C2=C1CCNCC1	28.4% (inactive)
CCN(CC)CCCC(C)n1c2nc(=O)[nH]c(=O)c-2nc2cc(Cl)ccc21 (configuration not stated)	83.6% (active)
Cc1ccc(NC(=O)CN(C)CC(=O)Nc2cccc(F)c2)cc1[N+](=O)[O-]	67.2% (active)
O=C1C=C(c2ccnc3cc(Cl)ccc23)C[C@@H](c2ccc3c(c2)OCO3)C1	66.7% (active)
COc1ccc(C(=O)Nc2ccnn2C2CCN(Cc3ccncc3)CC2)cc1	-4.23% (inactive)
Cc1ccc(NC(=O)c2ccc(CSc3ncnc4nc[nH]c34)cc2)c(C)c1	-3.19% (inactive)
Cc1ccc(-n2ncc3c2CCCC3NC(=O)c2cnccn2)cc1C (configuration not stated)	20.6% (inactive)
CC1CCN(Cc2nc3c(c(=O)n(C)c(=O)n3C)n2CCc2ccccc2)CC1	0.83% (inactive)
O=C(c1cccs1)N(Cc1cc2ccccc2[nH]c1=O)CC1CCCO1 (configuration not stated)	20.4% (inactive)
Cc1cccc(C(=O)OCC(=O)Nc2sc3c(c2C#N)CCC3)c1	-6.89% (inactive)
Fc1ccc2[nH]c3c(N4CCN(Cc5ccc6c(c5)OCO6)CC4)ncnc3c2c1	-4.16% (inactive)
CC1CCCN(C(=O)CN2C(=O)c3ccccc3S2(=O)=O)C1 (configuration not stated)	6.76% (inactive)
CC(=O)N1CCCc2cc(S(=O)(=O)N3CCCC(C(=O)NCc4ccc(Cl)cc4)C3)ccc21 (configuration not stated)	27% (inactive)
COc1ccc(N2CCN(C(=O)C3CCN(S(=O)(=O)c4ccc(C)cc4)CC3)CC2)cc1	18.7% (inactive)
O=S(=O)(Nc1cc(S(=O)(=O)N2CCOCC2)ccc1N1CCCC1)c1cccs1	5.7% (inactive)
CCCCOc1ccc(NC(=O)CSCC(=O)OCC)cc1	0.02% (inactive)
O=C(NOCc1ccccc1)c1cccc([N+](=O)[O-])c1	-14.1% (inactive)
Cc1noc(NS(=O)(=O)c2ccc(N3CC(O)=C(c4ccccc4)C3=N)cc2)c1C	-2.28% (inactive)
COc1ccc(Cn2c(-c3ccc(Cl)cc3)c[n+]3ccccc23)cc1	66.8% (active)
CC(=O)N1CCC(C(=O)Nc2nc(-c3ccccc3)ns2)CC1	-14.5% (inactive)
CC1(C)Cc2c(cnn2-c2cccc(F)c2)C(NC(=O)c2cc[n+]([O-])cc2)C1 (configuration not stated)	-1.99% (inactive)
